From PubChem BioAssay (Tox21) come the findings set out here.

Values without a mark were called inactive. Records with an inconclusive call do not appear. Calls of active or inactive are those of the source. Unless noted, the call rests on the fitted dose curve; in most records, active means well fitted curve in the direction sought with a large enough effect in the repeat runs; inconclusive means weak or mixed curves; inactive means no such curve, though single readings can be large; an effect the other way counts as inactive or inconclusive.

Experiment [1] in a line: qHTS assay to test for compound auto fluorescence at 535 nm (green) in HEK293 cells (AID 720680). Further: on the % scale 0 is the no-effect control and ±100 the full control effect.
Experiment [2] is described as follows: qHTS assay to test for compound auto fluorescence at 460 nm (blue) in HEK293 cell free culture (AID 720681). Further: on the % scale 0 is the no-effect control and ±100 the full control effect. Put shortly: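 Blue fluorescence (Ex 405/Em 460 nm, triamterene-equivalent) was read immediately after pin transfer of compound or DMSO into medium (DMEM, 10% FBS) without cells.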
Experiment [3] in a line: qHTS assay to test for compound auto fluorescence at 535 nm (green) in HEK293 cell free culture (AID 720682). Further: on the % scale 0 is the no-effect control and ±100 the full control effect. Put shortly:
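Green-channel intensity (Ex/Em 485/535 nm) was recorded from compound-treated wells containing only DMEM with 10% FBS. Fluorescein provided the equivalency standard.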

The nature of experiment [4]: qHTS assay to test for compound auto fluorescence at 590 nm (red) in HEK293 cell free culture (AID 720683). Further: on the % scale 0 is the no-effect control and ±100 the full control effect. The method in brief:
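Red-channel autofluorescence of compounds in culture medium (DMEM, 10% FBS), no cells, measured at 540/590 nm. Rose Bengal sodium is the reference fluorophore for equivalence.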
For orientation: qHTS replaces the single test concentration by a dilution series.

Experiment [5] is described as follows: qHTS assay to test for compound auto fluorescence at 590 nm (red) in HepG2 cell free culture (AID 720684). Further: on the % scale 0 is the no-effect control and ±100 the full control effect. Put shortly: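 Plate contents were MEM with 10% FBS plus test compound or DMSO, no cells. Fluorescence was recorded with 540 nm excitation and 590 nm emission.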
The nature of experiment [6]: qHTS assay to test for compound auto fluorescence at 460 nm (blue) in HepG2 cell free culture (AID 720685). Further: on the % scale 0 is the no-effect control and ±100 the full control effect. Put shortly:
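Compound (23 nL) or DMSO pinned into cell-free MEM with 10% FBS; blue fluorescence read at 405/460 nm excitation/emission, expressed as auto-fluorescence equivalency to triamterene.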

A short description of experiment [7]: qHTS assay to test for compound auto fluorescence at 535 nm (green) in HepG2 cell free culture (AID 720686). Further: on the % scale 0 is the no-effect control and ±100 the full control effect.
The nature of experiment [8]: qHTS assay to test for compound auto fluorescence at 460 nm (blue) in HepG2 cells (AID 720687). Further: on the % scale 0 is the no-effect control and ±100 the full control effect. Put shortly: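 Blue-channel autofluorescence (Ex/Em 405/460 nm, triamterene-equivalent) was measured after 1 hr compound exposure at 37 C, 5% CO2. Cells were HepG2, plated overnight at 37 C in MEM plus 10% FBS.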
Experiment [9] has as its target Glucocorticoid receptor (Homo sapiens) (UniProt P04150). Briefly: qHTS assay to identify small molecule agonists of the glucocorticoid receptor (GR) signaling pathway (AID 720691; active means well fitted activation curve with a large enough effect in the signal ratio in the repeat runs, not every such curve was filed as active; the % refers to the signal ratio; further: on the % scale 0 is the no-effect control and ±100 the full control effect). Put shortly: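 qHTS in GR-bla HeLa cells: 4 h settling at 37 C/5% CO2, 18 h compound incubation at 37 C, 2 h LiveBLAzer B/G FRET substrate at room temperature, fluorescence intensity measured.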

The target is the same in experiment [10]. Kind of experiment: qHTS assay to identify small molecule antagonists of the glucocorticoid receptor (GR) signaling pathway (AID 720692; active means well fitted inhibition curve with a large enough effect in the signal ratio in the repeat runs, not every such curve was filed as active; the % refers to the signal ratio; further: potency means the concentration at half of the fitted maximal effect). Put shortly:
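Inhibition of glucocorticoid signalling is measured in HeLa cells with a GRE-controlled beta-lactamase reporter; cells are co-treated with compound and 5 nM dexamethasone (final) for 18 h before FRET substrate readout.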

The nature of experiment [11]: qHTS assay to identify small molecule antagonists of the glucocorticoid receptor (GR) signaling pathway - cell viability counter screen (AID 720693). Further: on the % scale 0 is the no-effect control and ±100 the full control effect; nearly all actives have a fitted effect of over 55% in size.
A short description of experiment [12]: qHTS assay for identifying genotoxic compounds that show differential cytotoxicity against isogenic chicken DT40 cell lines with known DNA damage response pathways - wild type cell line (AID 743012). Further: nearly all actives have a fitted effect of over 60% in size. Further: potency means the concentration at half of the fitted maximal effect. Put shortly: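 First, wild type DT40 cells were plated at 300 per well and equilibrated about 0.5 h at 37 C/5% CO2. Next, compounds in DMSO were added and exposure lasted 40 h. Finally, CellTiter-Glo was added for 30 min at room temperature and luminescence recorded.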

Experiment [13] is described as follows: qHTS assay for identifying genotoxic compounds that show differential cytotoxicity against isogenic chicken DT40 cell lines with known DNA damage response pathways - Rad54/Ku70 mutant cell line (AID 743015). Further: nearly all actives have a fitted effect of over 60% in size. Further: potency means the concentration at half of the fitted maximal effect.
The nature of experiment [14]: qHTS assay to identify small molecule antagonists of the androgen receptor (AR) signaling pathway - cell viability counter screen (AID 743033; further: on the % scale 0 is the no-effect control and ±100 the full control effect; nearly all actives have a fitted effect of over 45% in size).
Experiment [15] is described as follows: qHTS assay to identify small molecule antagonists of the androgen receptor (AR) signaling pathway using the MDA cell line - cell viability counter screen (AID 743041; further: on the % scale 0 is the no-effect control and ±100 the full control effect; nearly all actives have a fitted effect of over 45% in size). The method in brief: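 R1881-driven MDA-kb2 AR-luc cells, 3,000/well, were dosed with library compounds for 16 h; cell health came from CellTiter-Fluor fluorescence in the reporter wells.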

A short description of experiment [16]: qHTS assay to identify small molecule antagonists of the thyroid receptor (TR) signaling pathway - cell viability counter screen (AID 743064). Further: on the % scale 0 is the no-effect control and ±100 the full control effect; nearly all actives have a fitted effect of over 50% in size. Put shortly:
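In rat pituitary GH3.TRE-Luc reporter cells co-exposed to compound and 1 nM T3 for 23.5 h, cytotoxicity was assessed with CellTiter-Fluor in the same wells, read by fluorescence.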

Experiment [17] has as its target Androgen receptor (Homo sapiens) (UniProt P10275). Briefly: qHTS assay to identify small molecule agonists of the androgen receptor (AR) signaling pathway using the MDA cell line (AID 743040; further: on the % scale 0 is the no-effect control and ±100 the full control effect; nearly all actives have a fitted effect of over 20% in size). Put shortly:
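After a 5 h incubation at 37C and 0% CO2, MDA-kb2 reporter cells were dosed with compounds in DMSO and kept 16 h under the same conditions. Luciferase activity was then read as luminescence with ONE-Glo.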

For experiment [18] the target is unchanged. Kind of experiment: qHTS assay to identify small molecule antagonists of the androgen receptor (AR) signaling pathway using the MDA cell line (AID 743042; further: potency means the concentration at half of the fitted maximal effect; nearly all actives have a fitted effect of over 55% in size). Put shortly:
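Antagonist mode: compounds plus R1881 agonist added to MDA-kb2 AR-luc cells, incubated 16 h at 37C. Luciferase reporter luminescence quantified, with multiplexed CellTiter-Fluor readout for cell viability.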

Experiment [19] is described as follows: qHTS assay for identifying genotoxic compounds that show differential cytotoxicity against isogenic chicken DT40 cell lines with known DNA damage response pathways - Rev3 mutant cell line (AID 743014). Further: potency means the concentration at half of the fitted maximal effect; nearly all actives have a fitted effect of over 55% in size.

Glucocorticoid receptor (Homo sapiens), sequence (P04150 whole entry, looked up): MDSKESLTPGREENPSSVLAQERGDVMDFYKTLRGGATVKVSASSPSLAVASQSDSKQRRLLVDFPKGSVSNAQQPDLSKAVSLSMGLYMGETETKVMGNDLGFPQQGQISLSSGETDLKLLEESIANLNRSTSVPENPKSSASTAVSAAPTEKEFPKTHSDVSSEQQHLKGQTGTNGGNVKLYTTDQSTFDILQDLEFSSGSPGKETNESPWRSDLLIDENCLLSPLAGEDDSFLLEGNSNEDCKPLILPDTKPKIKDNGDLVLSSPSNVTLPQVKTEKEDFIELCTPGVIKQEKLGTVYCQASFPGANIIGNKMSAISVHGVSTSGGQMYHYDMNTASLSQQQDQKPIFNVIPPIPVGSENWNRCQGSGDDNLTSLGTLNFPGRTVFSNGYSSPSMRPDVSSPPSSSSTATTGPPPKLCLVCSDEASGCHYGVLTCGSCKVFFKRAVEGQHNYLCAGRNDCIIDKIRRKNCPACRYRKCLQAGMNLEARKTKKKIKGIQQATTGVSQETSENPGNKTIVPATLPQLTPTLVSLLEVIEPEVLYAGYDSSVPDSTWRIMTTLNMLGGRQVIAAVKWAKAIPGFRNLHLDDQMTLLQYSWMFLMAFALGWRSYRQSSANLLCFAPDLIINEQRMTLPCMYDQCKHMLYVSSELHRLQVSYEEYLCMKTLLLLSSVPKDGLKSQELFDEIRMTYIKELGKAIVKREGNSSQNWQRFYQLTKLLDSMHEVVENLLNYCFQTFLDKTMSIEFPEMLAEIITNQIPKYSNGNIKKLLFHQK
Androgen receptor (Homo sapiens), sequence (P10275 whole entry, looked up): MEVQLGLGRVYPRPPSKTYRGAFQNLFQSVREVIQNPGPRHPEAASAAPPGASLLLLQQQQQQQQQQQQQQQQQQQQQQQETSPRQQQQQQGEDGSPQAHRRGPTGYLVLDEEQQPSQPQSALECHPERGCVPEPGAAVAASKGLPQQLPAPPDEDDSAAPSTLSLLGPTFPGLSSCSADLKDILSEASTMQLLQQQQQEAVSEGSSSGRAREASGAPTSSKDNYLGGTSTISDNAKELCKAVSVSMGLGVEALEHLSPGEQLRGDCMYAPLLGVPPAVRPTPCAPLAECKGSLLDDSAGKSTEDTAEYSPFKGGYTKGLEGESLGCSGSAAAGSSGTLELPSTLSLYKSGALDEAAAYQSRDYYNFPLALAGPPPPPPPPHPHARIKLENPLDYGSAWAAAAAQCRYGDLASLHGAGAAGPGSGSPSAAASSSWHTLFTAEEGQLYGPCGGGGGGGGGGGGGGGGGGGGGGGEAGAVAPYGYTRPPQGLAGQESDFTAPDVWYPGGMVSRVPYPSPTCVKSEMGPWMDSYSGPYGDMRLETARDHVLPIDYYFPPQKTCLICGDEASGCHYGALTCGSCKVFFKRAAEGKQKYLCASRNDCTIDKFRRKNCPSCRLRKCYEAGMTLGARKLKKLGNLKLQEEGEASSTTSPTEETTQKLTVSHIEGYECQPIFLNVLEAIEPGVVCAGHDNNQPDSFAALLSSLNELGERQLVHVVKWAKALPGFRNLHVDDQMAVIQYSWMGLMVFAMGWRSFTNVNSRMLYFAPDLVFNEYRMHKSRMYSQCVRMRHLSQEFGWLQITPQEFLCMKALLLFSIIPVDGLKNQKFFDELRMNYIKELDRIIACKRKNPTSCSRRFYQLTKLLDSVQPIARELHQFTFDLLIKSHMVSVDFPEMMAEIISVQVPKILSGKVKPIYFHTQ

Consider `C[C@]12CCC(=O)C=C1C=C[C@@H]1[C@@H]2CC[C@@]2(C)[C@H]1CC[C@@]21CCC(=O)O1`, for which the call in [1], in experiment [3], in experiment [4], in experiment [5] and in experiment [7] was inactive. Further, the Potency result in experiment [2], in experiment [6], in experiment [8], in [9], in experiment [11] and in experiment [14] was “inactive” throughout. Besides, the Potency entry in experiment [15] and in experiment [16] was “inactive” in each case. The Potency in experiment [10] was 10.7 µM (active); in [12] it was 16.8 µM (active); in experiment [13], 26.6 µM (active).
For the compound `O=C1OCCN1/N=C/c1ccc([N+](=O)[O-])o1`, the call in experiment [1], in [3], in [4], in [5] and in experiment [7] was inactive. The Potency entry in experiment [2], in [6], in experiment [8], in [9], in [10] and in experiment [11] was “inactive” throughout. Moreover, the Potency result in experiment [16] was “inactive”.
On to `O=C(N/N=C/c1ccc([N+](=O)[O-])o1)c1ccc(O)cc1`, for which the fluorescence, % of fluorescein in [1] is 0.0272% [at 18.6 µM]. Moreover, the fluorescence, % of fluorescent control in [2] was -0.307% [at 18.6 µM]; in experiment [4], -0.537% [at 18.6 µM]; in experiment [6] it was -0.18% [at 18.6 µM]; in [8] it was -0.0309% [at 18.6 µM]. For the same compound, in experiment [3], the activity change is 0.0091% [at 18.6 µM]. In addition, in experiment [5], the fluorescence, % of Rose Bengal was -0.154% [at 18.6 µM]. Moreover, the fluorescence, % of fluorescein control in [7] is -0.0078% [at 18.6 µM]. The Potency entry in experiment [9], in experiment [10], in [11], in [14] and in [17] was “inactive” each time. Besides, the Potency in experiment [12], in experiment [13] and in experiment [18] was 4.52 µM (active) each time.
As to `C/C=C(\C)C(=O)OCCC(C)CCC=C(C)C` (centres undefined), the compound was classed as inactive in experiment [1], in experiment [3], in experiment [4], in experiment [5] and in experiment [7]. The Potency result in [2], in [6], in [8], in [9], in experiment [10] and in [11] was “inactive” throughout. In addition, the Potency entry in experiment [12], in [14] and in [15] was “inactive” in each case.
Regarding `CCC(C(=O)OCCOCCN(CC)CC)c1ccccc1` (centres undefined), the compound was called inactive in [1], in experiment [3], in [4], in experiment [5] and in [7]. In addition, the Potency result in experiment [2], in experiment [6], in [8], in experiment [9], in experiment [10] and in experiment [11] was “inactive” throughout. For the same compound, the Potency entry in [14], in experiment [15] and in [16] was “inactive” each time. Besides, the Potency in [19] was 10.6 µM (active); in experiment [13], 21.1 µM (active).
For the compound `Cc1nc2ccccc2s1`, the call in experiment [1], in [3], in [4], in experiment [5] and in [7] was inactive. Besides, the Potency entry in experiment [2], in experiment [6], in experiment [8], in experiment [9], in experiment [10] and in experiment [11] was “inactive” throughout. Also, the Potency entry in experiment [12], in [13], in experiment [14] and in experiment [16] was “inactive” in each case.
On to `Cc1ccnc2ccccc12`, for which the call in [1], in experiment [3], in experiment [4], in [5] and in experiment [7] was inactive. The Potency entry in experiment [2], in experiment [6], in experiment [8], in [9], in experiment [10] and in experiment [11] was “inactive” each time. Moreover, the Potency entry in experiment [12], in experiment [13], in experiment [14] and in [15] was “inactive” each time.
